In the library only some 1.8% were active in any assay of this set; here they are far more common.
NRP1-CendR mod = NRP-1/CendR interaction modulation | O14786 | FAM-RPARPAR peptide binding to NRP-1, fluorescence polarization | inhibition, % at 25 µM | 360,000 tested, 0.85% active;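 active = inhibition or corrected inhibition above about 18%, plus a signal ratio from 0.5 to 1.5, limit read from the data, passing the limit was not always enough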
ARNT-TACC3 inh = disruptors of human ARNT/TACC3 interaction | Q9Y6A5 | AlphaScreen His-ARNT PAS-B/GST-TACC3 binding, luminescence; TACC3 fragment carries E629A point mutation | inhibition, % at 9.99 µM | 390,000 tested, 0.66% active | AID 623870;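 active = mean inhibition of replicates at least 50% and at least half of replicates each reaching 50%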
INS-1E GSIS act = primary screen for activators of insulin secretion dependent on glucose, INS-1E cells, GLuc reporter luminescence; INS-1E GLuc reporter insulin secretion, 2-3 h; activation, % at 16.6 µM; 370,000 tested, 0.61% active; AID 743287;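 active = lowest replicate activation of at least 40%, so every replicate reaches that level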
ABCB6 inh 2 = blocks the human ABCB6 transporter; Q9NP58; K562-ABCB6 porphyrin accumulation, flow cytometry, 1 h; hits give low values; fluorescence ratio to DMSO, % at 10 µM; 360,000 tested, 0.19% active; AID 602162;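 active = fluorescence ratio to DMSO below 75%, the collection mean minus 3 SD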;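 also: signal is porphyrin accumulated inside mitochondria; lower ratio means ABCB6 inhibition with less porphyrin fluorescence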
Target sequence (Q9NP58 whole entry, looked up): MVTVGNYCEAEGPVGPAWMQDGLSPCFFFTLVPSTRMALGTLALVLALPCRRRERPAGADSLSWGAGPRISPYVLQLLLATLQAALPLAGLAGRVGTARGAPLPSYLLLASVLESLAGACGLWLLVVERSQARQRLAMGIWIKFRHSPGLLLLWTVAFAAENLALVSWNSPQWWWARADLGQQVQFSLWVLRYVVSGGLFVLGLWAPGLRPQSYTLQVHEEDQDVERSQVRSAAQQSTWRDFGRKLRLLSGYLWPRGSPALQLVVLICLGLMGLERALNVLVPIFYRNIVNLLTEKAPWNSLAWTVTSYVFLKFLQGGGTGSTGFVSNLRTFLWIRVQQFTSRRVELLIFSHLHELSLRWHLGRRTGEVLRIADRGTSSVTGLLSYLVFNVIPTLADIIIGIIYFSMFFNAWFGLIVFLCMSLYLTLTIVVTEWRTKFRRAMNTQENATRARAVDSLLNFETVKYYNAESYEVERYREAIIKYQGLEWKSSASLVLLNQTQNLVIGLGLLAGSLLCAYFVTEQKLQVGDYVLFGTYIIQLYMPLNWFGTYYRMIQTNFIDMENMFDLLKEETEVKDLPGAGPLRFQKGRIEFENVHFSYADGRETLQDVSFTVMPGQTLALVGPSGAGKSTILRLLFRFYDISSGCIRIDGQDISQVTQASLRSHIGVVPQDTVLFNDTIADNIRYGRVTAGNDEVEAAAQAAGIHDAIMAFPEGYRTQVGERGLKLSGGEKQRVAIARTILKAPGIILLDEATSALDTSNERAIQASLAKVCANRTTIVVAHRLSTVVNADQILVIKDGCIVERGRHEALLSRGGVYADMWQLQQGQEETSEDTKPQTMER
iPSC survival up = enhancers of human iPSC single-cell survival; 360,000 tested, 0.044% active; survival enhancement, % at 20 µM; hiPSC single-cell survival, ATPlite luminescence; 100% = ROCK inhibitor wells, 0% = DMSO; in the data active = survival enhancement above about 18%;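 also: cells exposed to compounds for 16 hours before the ATP read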
Each line names hits and unclear results; the compound was inactive in the other large screens; ! = not active in a repeat.

Cc1ccc(-c2ccc3c(c2)O[C@H](CN(C)C(=O)CC2CC2)[C@H](C)CN([C@H](C)CO)S3(=O)=O)cc1	none (no result: NRP1-CendR mod, ABCB6 inh 2, iPSC survival up)
O=c1cc(-c2ccccc2)nc2nc(SCc3ccccc3)[nH]n12	iPSC survival up 31 (no result: INS-1E GSIS act)
O=c1ccc(-c2ccc(S(=O)(=O)NCC3CCN(Cc4ccccc4F)CC3)s2)n[nH]1	ARNT-TACC3 inh 50
Cc1ccc(NS(=O)(=O)c2cc(C(=O)N3CCN(C)CC3)ccc2C)cc1	none (no result: INS-1E GSIS act, ABCB6 inh 2)
Cc1ccc(NC(=O)CNC(=O)c2sc3ccccc3c2Cl)nc1	INS-1E GSIS act 70.1
O=C(Nc1cc(F)ccc1F)N1C[C@@H]2[C@H](c3ccccc31)[C@H](CO)N2CC1CCCC1	none (no result: NRP1-CendR mod, ABCB6 inh 2, iPSC survival up)
NC(=O)CSc1nc(-c2ccccc2)c(-c2ccccc2)o1	INS-1E GSIS act 73
CSc1nsc(SCC(=O)N2CCc3ccccc32)n1	NRP1-CendR mod 18.6 (no result: INS-1E GSIS act)
COc1ccccc1NC(=O)c1sc2nc3n(c(=O)c2c1C)CCC3	none
Cn1c(=O)c2[nH]c(CCNC(=O)c3ccccc3)nc2n(C)c1=O	NRP1-CendR mod 18
C[C@@H]1CN([C@@H](C)CO)C(=O)c2cccc(NC(=O)C3CCCCC3)c2O[C@@H]1CN(C)Cc1ccc(C(=O)O)cc1	none (no result: NRP1-CendR mod, ABCB6 inh 2, iPSC survival up)
CCC1=C(OC(=O)N(CC)CC)N2C(=O)OC(=NCC3CC3)[C@]2(Cc2ccccc2)[C@H]2C1=CC[C@H]1C(=O)N(CC)C(=O)[C@H]12	none
CC(=O)N(C)C[C@@H]1Oc2ccc(N(C)C)cc2CC(=O)N(C)C[C@H]1C	none (no result: NRP1-CendR mod, ARNT-TACC3 inh, ABCB6 inh 2, iPSC survival up)
c1ccc(Cc2nc3ccccc3s2)cc1	none
COc1ccccc1CNC(=O)COc1ccccc1OC	none (no result: INS-1E GSIS act)
Cc1nn(-c2ccccc2)c(C)c1/C=N\N1CCN(c2ccc(Cl)cc2)CC1	NRP1-CendR mod 25 (no result: INS-1E GSIS act)
COc1ccc(NC(=O)c2sc3nc(N4CCOCC4)c4c(c3c2N)CC(C)(C)OC4)c(OC)c1	INS-1E GSIS act 127
Cc1cc(=O)oc2c1c(C)nn2-c1nn[nH]n1	ARNT-TACC3 inh 64 (no result: INS-1E GSIS act)
COc1cccc(NC(=O)c2nc(S(C)(=O)=O)ncc2Cl)c1	INS-1E GSIS act 54.4
COC(=O)[C@H]1[C@H](CO)[C@H]2Cn3c(ccc(-c4cncnc4)c3=O)[C@H]2N1C(=O)C1CCC1	none (no result: NRP1-CendR mod, ABCB6 inh 2, iPSC survival up)
CC(C)NC(=O)N(C)C[C@H]1OCCCC[C@H](C)Oc2ccc(N(C)C)cc2C(=O)N([C@H](C)CO)C[C@@H]1C	none (no result: NRP1-CendR mod, ABCB6 inh 2, iPSC survival up)
N#CC(C(=O)c1ccco1)c1ccccn1 (stereo not given)	INS-1E GSIS act 43
COCC(=O)Nc1ccc2c(c1)[C@H]1C[C@H](CC(=O)NCc3cccnc3)O[C@@H](CO)[C@H]1O2	none (no result: NRP1-CendR mod, ABCB6 inh 2, iPSC survival up)
COc1ccc(S(=O)(=O)N2CCCCC2)cc1NC(=O)C1CCCO1 (stereo not given)	none
CC(C)CC#Cc1ccc2c(c1)O[C@H](CN(C)C(=O)CC1CC1)[C@H](C)CN([C@@H](C)CO)S2(=O)=O	none (no result: NRP1-CendR mod, ABCB6 inh 2, iPSC survival up)
CCOC(=O)Cc1cnc(NC(=O)NC(C(=O)OCC)(c2ccccc2)C(F)(F)F)s1 (stereo not given)	NRP1-CendR mod 37 (no result: INS-1E GSIS act)
CC(=NNC(=O)c1ccncc1)c1ccccc1O	ARNT-TACC3 inh 61
CS(=O)(=O)N1[C@@H]2CN(CC3CC3)C[C@H]1C2c1ccc(Br)cc1 (stereo not given in full)	none (no result: NRP1-CendR mod, ARNT-TACC3 inh, ABCB6 inh 2, iPSC survival up)
N=C1/C(=C/c2cccn2-c2ccc([N+](=O)[O-])cc2)C(=O)N=C2SC=CN12	none
CC(C)NC(=O)N(C)C[C@@H]1Oc2ccc(N(C)C)cc2CC(=O)N(C)C[C@H]1C	none (no result: NRP1-CendR mod, ARNT-TACC3 inh, ABCB6 inh 2, iPSC survival up)
COc1cc(F)ccc1CN1CCC(n2nccc2NC(=O)C2CCOC2)CC1 (stereo not given)	none
NC[C@H](Cc1ccccc1)NCCCCC1CCCCC1	none
CC(C)(C)c1ccc(C2CC2C(=O)N/N=C\c2ccc[nH]2)cc1 (stereo not given)	INS-1E GSIS act 59
CC(C)NC(=O)c1ccc2c(c1)S(=O)(=O)c1ccccc1C2=O	iPSC survival up 19.8
CCCCC1CCC(C(=O)NC2CCS(=O)(=O)C2)CC1 (stereo not given)	NRP1-CendR mod 38.2 (no result: INS-1E GSIS act)
COc1ccc2cc(C(=O)NCc3ccccc3)c(=Nc3ccc(C(=O)O)cc3)oc2c1	NRP1-CendR mod 46
Cc1cc2cc(CNC(=S)NCc3ccccc3)ccc2n1C	NRP1-CendR mod 22
C[C@H](CO)N1C[C@H](C)[C@@H](CN(C)S(=O)(=O)c2cccs2)Oc2ccc(NC(=O)Cn3cnnn3)cc2CC1=O	none (no result: NRP1-CendR mod, ARNT-TACC3 inh, ABCB6 inh 2, iPSC survival up)
CCC1=C(OC(=O)N(CC)CC)N2C(=O)OC(=NCCOC)[C@]2(Cc2ccccc2)[C@H]2C1=CC[C@H]1C(=O)N(C)C(=O)[C@H]12	NRP1-CendR mod 24
O=C(c1cccs1)N(Cc1ccccn1)Cc1ccco1	INS-1E GSIS act 73.1
CO[C@H]1CC[C@H]2CCOc3ccc(C#N)cc3C(=O)N(C)C[C@@H](OC)[C@@H](C)C(=O)N(C)C[C@H]1O2	none (no result: NRP1-CendR mod, ABCB6 inh 2, iPSC survival up)
Cc1cc(=O)n2[nH]c(SCc3ccccc3)nc2n1	none (no result: INS-1E GSIS act)
COc1ccc(CN(C)C(=O)CNC(=O)c2sc3ccccc3c2Cl)c(OC)c1OC	NRP1-CendR mod 45.8 (no result: ARNT-TACC3 inh)
CC(C)NC(=O)N(C)C[C@H]1Oc2c(cccc2N(C)C)C(=O)N([C@@H](C)CO)C[C@H]1C	none (no result: NRP1-CendR mod, ABCB6 inh 2, iPSC survival up)
CCCCNC(=O)C1c2ccccc2OCC(=O)N1Cc1ccc2c(c1)OCO2 (stereo not given)	NRP1-CendR mod 19 (no result: ARNT-TACC3 inh)
Cn1cc(C(=O)NCC(=O)Nc2ccccc2Br)cn1	INS-1E GSIS act 41 (no result: ARNT-TACC3 inh)
O=C(NCc1ccccc1)[C@H]1[C@H](CO)[C@H]2Cn3c(cccc3=O)[C@@H]1N2Cc1ccccn1	none (no result: NRP1-CendR mod, ABCB6 inh 2, iPSC survival up)
CC(C)c1c(O)c2c(n(-c3ccccc3)c1=O)CCCC2	INS-1E GSIS act 60.5
COc1ccccc1C1CCN(Cc2ccc(Cl)c(Cl)c2)CC1	none
Cc1noc(C)c1NC(=O)Nc1ccc2c(c1)CC(=O)N([C@@H](C)CO)C[C@@H](C)[C@@H](CN(C)C(=O)Nc1c(C)noc1C)O2	none (no result: NRP1-CendR mod, ABCB6 inh 2, iPSC survival up)
CC1(C)Cc2ccccc2C2=NNC(=O)C2=N1	ARNT-TACC3 inh 61
COc1ccc2c3c(n(C)c2c1)[C@@H](CO)N(CC1CCCCC1)CC31CCN(C(C)=O)CC1	none (no result: NRP1-CendR mod, ARNT-TACC3 inh, ABCB6 inh 2, iPSC survival up)
COc1ccc(CCC(=O)NC2CCC(C)CC2)cc1 (stereo not given)	INS-1E GSIS act 77
Cc1ccc(C)c(S(=O)(=O)NCc2ccc(C(=O)N3CCC(Cc4ccccc4)CC3)cc2)c1	NRP1-CendR mod 45 (no result: INS-1E GSIS act)

From PubChem
